FMDV antiviral: shows antiviral activity against foot and mouth disease virus | hit rate 0.23% among 120,000 | FMDV antiviral cell assay, firefly luciferase signal | Potency, µM (top dose mostly 57.5 µM), for the others: at the highest dose activity change, negative = inhibition, usual class: inhibitors | AID 1745856; further: nearly all actives have a fitted effect of over 60% in size
FMDV RLuc: antivirals against foot and mouth disease virus replicon; hit rate 0.32% among 120,000; Potency, µM (series often up to 57.5 µM), for inactives: at the highest dose activity change, negative = inhibition, most hits filed as inhibitors; FMDV replicon cells, Renilla luciferase signal; AID 1745857; further: nearly all actives have a fitted effect of over 55% in size
The depositor's hits bear a star; ? = inconclusive; [ ] = dose if it differs, or a comment. Hits are enriched below; roughly 0.4% of the tested compounds scored in any of these assays. The call rests on the fitted dose curve. On the % scale 0 is the no-effect control and ±100 the full control effect; potency means the concentration at half of the fitted maximal effect.

SMILES	FMDV antiviral	FMDV RLuc
O=C(Nc1nc2c(s1)CCCCC2)c1ccc(Cl)cc1	-26.3%	10µM*
O=C(CCc1ccccc1)NC1CCN(c2ccccc2S(=O)(=O)C(F)(F)F)CC1	-20.8%	?
CCOC(=O)Cn1nc(C)c(NC(=O)COc2ccccc2)c1C	17.1%	10.9%
CCC(=O)N1N=C(c2c(-c3ccccc3)c3cc(Cl)ccc3n(C)c2=O)CC1c1cccs1 (stereo not drawn)	?	-29.2%
O=C(Nc1ccc2ccccc2n1)c1ccc(S(=O)(=O)N2CCCCC2)cc1	?	31.6µM*
CCc1ccccc1Nc1nn2c(=O)c3ccc(C(=O)NC(C)c4ccccc4)cc3nc2s1 (stereo not drawn)	11.2µM*	?
COc1ccc(-c2c(C)oc3cc(OCC(=O)OC(C)(C)C)ccc3c2=O)cc1OC	28.2µM*	?
Cc1cc(C(=O)Cn2c(Cl)nc3c2c(=O)n(C)c(=O)n3C)c(C)n1Cc1ccc(F)cc1	0.0%	12.1%
O=C(CSCc1coc(-c2ccc(Cl)cc2)n1)N1CCCCC1	-13.2%	20µM*
CCC(=O)Nc1ccc2oc(-c3cccc4c(Cl)cccc34)nc2c1	-0.8%	-3.1%
COc1ccc(CNCCc2ccc(F)cc2)cc1	0.0%	3.5%[1.06 µM]
COc1ccccc1OCCn1cc(C(C)=O)c2ccccc21	?	15.8µM*
Brc1ccc(-c2csc3ncnc(Sc4nnc(C5CC5)o4)c23)cc1	25.1µM*	?
O=C(COC(=O)c1ccccc1-c1ccc(C(F)(F)F)cc1)c1ccc([N+](=O)[O-])cc1	-14.7%	-19.5%
CN(Cc1cccs1)C(=O)Cc1n[nH]c(=O)c2ccccc12	14.5%	-0.5%
COc1ccc(Nc2cc(C)nc(Nc3ccc(NC(=O)CC(C)C)cc3)n2)cc1	?	28.2µM*
C=CCNc1nc2c(c(=O)n(C)c(=O)n2C)n1CCC(C)C	28.2µM*	15.8µM*
COc1ccc(F)c(CNCCc2c(C)[nH]c3ccc(OC)cc23)c1	-13.7%	8.1%
Cc1cc(N(C)C)nc(Nc2ccc(NC(=O)Nc3ccc(F)cc3)cc2)n1	23.5%	-7.3%
Cc1ccccc1OCC(=O)N1CCC(c2nc3ccccc3s2)CC1	-6.3%	-9.8%
Cc1ccc(F)cc1S(=O)(=O)N(Cc1cc(CN2CCOCC2)cs1)c1ccc(F)cc1	8.0%	9.5%
Cc1c(C(=O)c2ccccc2)oc2ccc(F)cc12	0.0%	-12.1%
CC(C)(C)c1cc(C(C)(C)C)c2oc(=O)c(-c3nc4ccccc4[nH]3)cc2c1	-17.7%	-11.3%
O=C(c1nn(Cc2ccccc2)c(=O)c2ccccc12)N1CCN(c2ccc(O)cc2)CC1	17.8%	278.2%
COc1cccc(CN2CCC(C(O)(c3ccccc3)c3ccccc3)CC2)c1OC	?	16.5%[1.06 µM]
SMILES	FMDV antiviral	FMDV RLuc
Cc1sc(NC2CCCC2)nc1-c1ccc(NS(C)(=O)=O)cc1	0.0%	5.0%
COc1ccc(Nc2cc(C)nc(Nc3ccc(NC(=O)C4CCCCC4)cc3)n2)cc1	?	28.2µM*
CN(C)c1ccc(C(=O)N/N=C/c2ccc(Br)s2)cc1	151.0%	101.8%
Cc1ccc(C2C3=C(CCCC3=O)Nc3nc(SCCC(C)C)[nH]c(=O)c32)o1 (stereo not drawn)	15.5%	3.1%
Cc1cc(F)ccc1S(=O)(=O)Nc1ccccc1-c1n[nH]c(C2CC2)n1	4.3%	101.7%
Cc1cc(C(=O)NC(C)c2cccc(Cl)c2)c2cnn(C(C)C)c2n1 (stereo not drawn)	2.8%	10.1%
COc1ccccc1CNC(=O)Cn1c(=O)oc2cc(S(=O)(=O)N3CCC(C)CC3)ccc21	28.2µM*	?
COC(=O)C1=C(c2ccccc2)c2ccccc2S(=O)(=O)N1CC(=O)Nc1ccc(F)cc1F	1.8%	37.0%
O=[N+]([O-])c1cccc(CON=C2CCC3(CC2)OCCO3)c1	2µM*	-7.5%
COc1cc(N)c(Cl)cc1C(=O)OCc1ccc(C(C)(C)C)cc1	8.7%	-11.0%
COC(=O)Cc1c(C)c2ccc(OCC(=O)C(C)(C)C)c(C)c2oc1=O	?	28.2µM*
Clc1ccc(Cl)c(-c2ccc(CNCC3CCNCC3)o2)c1	31.6µM*	28.2µM*
Cc1ccc2c(CN3CCCCCC3)cc(=O)oc2c1	0.0%	-7.9%
CC(C)S(=O)(=O)c1oc(-c2ccc(F)cc2)nc1S(=O)(=O)c1ccccc1	?	3.9%
CCOc1ccc(S(=O)(=O)/C=C2\NCCc3cc(OC)c(OC)cc32)cc1	-22.7%	159.8%
CCn1c(CCc2cccc(NC(=O)c3ccc(C#N)cc3)c2)nc2ccccc21	14.1µM*	11.2µM*
COc1cc(CNC(=O)c2ccc3nc(Cc4ccccc4)oc3c2)cc(OC)c1OC	14.1µM*	?
COc1ccc(C(=O)Nc2nc3c(s2)CCCC3)cc1Cl	47.2%	?
COc1ccc(C(=O)NCCc2csc(-c3ccc(Cl)cc3)n2)cc1	-16.3%	-21.8%
COc1ccc2cc(C(=O)NCC3CC3)c(C)nc2c1	60.5%	-3.0%
CCn1c(COc2ccccc2Cl)nnc1SCc1cc(=O)c2cc(C(N)=O)ccc2[nH]1	-5.9%	-1.2%
Cc1ccc(NC(=O)C2=C(c3ccccc3)NC(=S)NC2c2ccc(F)cc2)cc1 (stereo not drawn)	18.1%	24.7%
COc1cc(/C=C(/C#N)C(=O)c2ccccc2)ccc1OC(=O)c1ccc(F)cc1	38.9%	28.8%
Cn1nc(CC(=O)Nc2ccc(Cl)cc2Cl)c2ccccc2c1=O	?	3.16µM*
COc1cc(Br)c(/C=C/C(=O)O)cc1OC	1.8%	1.8%
SMILES	FMDV antiviral	FMDV RLuc
Brc1ccc(CN2CCc3nc(N4CCN(c5ncccn5)CC4)ncc3C2)cc1	-25.2%	?
CCc1c(C)sc(NC(=O)c2c(F)c(F)c(F)c(F)c2F)c1C#N	-6.6%	-8.4%
CCOc1ccc(CNc2nc(NCc3ccc(OCC)cc3)n(C(=O)CC(C)C)n2)cc1	4.6%	12.4%
N#CC1(NC(=O)CSCc2ccc(Cl)cc2)CCCCCC1	24.0%	56.4%
CC1CCN(C(=O)c2nc3nc(-c4ccco4)cc(C(F)(F)F)n3n2)CC1	0.8%	6.5%
CCC1CCCCN1S(=O)(=O)c1ccc(NC(=O)c2snnc2C)cc1 (stereo not drawn)	17.8µM*	?
O=S(=O)(Nc1nc2ccccc2nc1Nc1ccccc1)c1ccc(Cl)s1	4.47µM*	?
COc1ccc2c(C)c(CC(=O)N(C)C3CCS(=O)(=O)C3)c(=O)oc2c1 (stereo not drawn)	10.7%	7.0%
CCOC(=O)c1[nH]c(C)c(C(=O)NCc2ccc(F)cc2)c1C	-16.7%	-5.2%
Cc1ccc(NC(=O)CNc2nc(Nc3ccc(C)cc3)nc(Nc3ccc(C)cc3)n2)cc1	-3.2%	3.3%
CCc1ccccc1NC(=O)NCc1ccc2c(c1)CCN2C(=O)c1ccccc1	-21.1%	-16.2%
Cc1ccsc1/C=C/C1=Cc2c(sc(N)c2C#N)C(C)(C)C1	10.0%	10.0%
CCN1CCN(C(C(=O)O)c2c[nH]c3cc(NC(=O)c4ccccc4)ccc23)CC1 (stereo not drawn)	12.6µM*	0.7%
Cc1ccc(NS(=O)(=O)c2ccc3c(c2)-c2oncc2CO3)cc1F	9.2%	286.2%
CS(=O)(=O)N(Cc1csc(-c2cccs2)n1)C1CCN(C(=O)c2ccccc2F)CC1	-10.4%	29.4%
COc1ccc2c(C)c(CCC(=O)N3CCN(C(C)=O)CC3)c(=O)oc2c1	16.4%	12.8%
O=C(Cn1c(=O)oc2cc(S(=O)(=O)N3CCCCC3)ccc21)NCc1ccc(F)cc1	14.7%	-14.7%
CCC(Oc1ccc(F)cc1)C(=O)Nc1nc(-c2ccc(F)cc2)ns1 (stereo not drawn)	25.1µM*	?
COc1ccc(/C=C\c2onc(C)c2S(=O)(=O)N2CCC(C(=O)Nc3ccc(F)cc3F)CC2)cc1	31.6µM*	28.2µM*

From PubChem BioAssay
